The source of these data is PubChem BioAssay.

The structures appear in SMILES notation. Activity calls are given as the source filed them.

The test system of experiment [1] is Plasmodium falciparum Sir2 (PF13_0152, Sir2A). The experiment can be described thus: Plasmodium falciparum Sir2A binding compounds – biochemical, small-molecule microarray, 635 nm fluorescence, primary screen (AID 1098).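 Also: score merges spot fluorescence intensity with its signal-to-noise ratio.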 The conditions noted are these: fluorescence 635 nm, higher = more signal.
Experiment [2] in a line: probe aDKK1 binding to arrayed compounds – biochemical, biotinylated probe, 635/667 nm fluorescence, primary screen (AID 1099).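 Also: score merges 667nm spot fluorescence with signal to noise across triplicate slides.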 The note with it: small-molecule microarray, higher = more signal.
The nature of experiment [3]: probe aCHRDL2 binding to arrayed compounds – biochemical, biotinylated probe, 635/667 nm fluorescence, primary screen (AID 1100). The note with it: small-molecule microarray, higher = more signal.
Experiment [4] can be described thus: change in splice reporter luminescence, either direction, cell-based, HEK293, spliceosome inhibition project, primary screen (AID 1101).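 Also: HEK293 cells carrying a splicing-competent luciferase reporter gene; test concentration not given here.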 The conditions noted are these: HEK293 splicing luciferase reporter, 24 h, higher = more signal, called active from +8 up or from −8 down. (Reporter assays use an easily measured gene product as a stand-in for the process of interest.)

Experiment [5] concerns the target Fibroblast growth factor 10 (Homo sapiens) (UniProt O15520). The experiment in a line: compounds binding fibroblast growth factor 10 – biochemical, small-molecule microarray, 635 nm fluorescence, primary screen (AID 1102). The note with it: FGF10 binding, fluorescence 635 nm, higher = more signal.
For experiment [6], the system named is glycogen synthase kinase-3 (GSK3A per assay name; protocol says GSK3B). The experiment can be described thus: compounds binding glycogen synthase kinase-3 – biochemical, small-molecule microarray, 635 nm fluorescence, GSK3A, primary screen (AID 1103). Also: the record names both GSK3A and GSK3B. The conditions noted are these: fluorescence 635 nm, higher = more signal.
The target of experiment [7] is Epidermal growth factor receptor (Homo sapiens) (UniProt P00533). The experiment can be described thus: compounds binding epidermal growth factor receptor – biochemical, small-molecule microarray, 635 nm fluorescence, primary screen (AID 1104).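 Also: score merges 667 nm emission intensity with spot signal to noise over triplicate slides.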 The note with it: EGFR binding, higher = more signal.
Sequence of Epidermal growth factor receptor (Homo sapiens) (P00533 whole entry, looked up): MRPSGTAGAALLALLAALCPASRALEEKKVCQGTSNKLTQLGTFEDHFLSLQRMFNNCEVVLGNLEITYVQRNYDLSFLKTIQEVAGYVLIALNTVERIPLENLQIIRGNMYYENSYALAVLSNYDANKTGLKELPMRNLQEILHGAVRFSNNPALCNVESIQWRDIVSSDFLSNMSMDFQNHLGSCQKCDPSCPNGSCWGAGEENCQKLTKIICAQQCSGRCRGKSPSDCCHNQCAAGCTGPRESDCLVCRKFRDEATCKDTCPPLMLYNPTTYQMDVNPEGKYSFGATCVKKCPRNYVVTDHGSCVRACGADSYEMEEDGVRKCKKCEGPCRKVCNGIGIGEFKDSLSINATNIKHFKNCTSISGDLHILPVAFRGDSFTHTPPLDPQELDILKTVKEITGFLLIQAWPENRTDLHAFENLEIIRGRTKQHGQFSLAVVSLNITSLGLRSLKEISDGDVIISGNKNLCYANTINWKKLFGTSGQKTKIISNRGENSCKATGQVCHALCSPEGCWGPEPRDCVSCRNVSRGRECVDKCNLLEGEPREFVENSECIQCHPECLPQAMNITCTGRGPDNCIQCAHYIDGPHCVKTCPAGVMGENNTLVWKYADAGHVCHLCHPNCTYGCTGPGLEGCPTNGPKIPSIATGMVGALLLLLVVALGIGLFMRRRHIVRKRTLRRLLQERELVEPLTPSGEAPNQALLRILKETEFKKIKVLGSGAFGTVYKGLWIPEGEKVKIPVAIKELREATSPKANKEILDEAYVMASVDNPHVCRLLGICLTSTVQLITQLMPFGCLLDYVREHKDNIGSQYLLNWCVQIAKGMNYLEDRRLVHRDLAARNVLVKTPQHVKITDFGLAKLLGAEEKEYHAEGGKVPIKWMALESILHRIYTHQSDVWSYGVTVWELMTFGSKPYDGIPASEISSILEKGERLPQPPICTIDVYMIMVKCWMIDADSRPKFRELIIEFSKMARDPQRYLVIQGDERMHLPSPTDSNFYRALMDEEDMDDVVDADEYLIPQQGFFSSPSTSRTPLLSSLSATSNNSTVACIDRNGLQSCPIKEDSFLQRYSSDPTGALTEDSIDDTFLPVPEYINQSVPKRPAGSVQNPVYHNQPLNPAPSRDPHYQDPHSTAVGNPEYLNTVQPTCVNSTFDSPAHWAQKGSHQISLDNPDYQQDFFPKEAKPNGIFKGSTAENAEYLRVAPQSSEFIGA
In experiment [8] the target is Follistatin-related protein 3 (Homo sapiens) (UniProt O95633). The experiment in a line: compounds binding follistatin-related protein 3 – biochemical, small-molecule microarray, 635 nm fluorescence, primary screen (AID 1105).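 Also: score merges emission near 667 nm and signal to noise per printed spot across three slides.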 The conditions noted are these: FSTL3 binding, higher = more signal.
Sequence of Follistatin-related protein 3 (Homo sapiens) (O95633 whole entry, looked up): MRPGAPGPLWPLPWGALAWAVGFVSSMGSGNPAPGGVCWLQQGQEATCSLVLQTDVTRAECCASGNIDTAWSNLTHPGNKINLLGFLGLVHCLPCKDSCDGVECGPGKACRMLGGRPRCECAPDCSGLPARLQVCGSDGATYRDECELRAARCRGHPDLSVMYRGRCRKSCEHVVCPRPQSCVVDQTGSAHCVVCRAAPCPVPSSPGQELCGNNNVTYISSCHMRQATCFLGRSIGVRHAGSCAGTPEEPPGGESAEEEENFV
Experiment [9] has as its target Dickkopf-related protein 1 (Homo sapiens) (UniProt O94907). The experiment can be described thus: small molecules binding DKK1 protein – biochemical, small-molecule microarray, 635 nm fluorescence scan, primary screen (AID 1106).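 Also: score merges emission near 667 nm with signal to noise over three replicate slides.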 The note with it: higher = more signal.
Experiment [10] relates to Inhibin beta A chain (activin A). The experiment can be described thus: small molecules binding activin A – biochemical, small-molecule microarray, 635 nm fluorescence scan, primary screen (AID 1107).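 Also: mouse activin A protein probed at 4.33 µg/mL on printed slides; score merges bound-protein fluorescence near 667 nm with spot signal-to-noise.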 The conditions noted are these: INHBA, higher = more signal.
Experiment [11] relates to Human papillomavirus type 1a protein E7 (residues 44-93). The experiment in a line: small molecules binding HPV E7 44-93 – biochemical, small-molecule microarray, residues 44-93, 635 nm fluorescence, primary screen (AID 1108).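 Also: E7 fragment applied at 1 µg/mL in TBST for 1 h at 4 C; score combines spot fluorescence with its signal to noise ratio.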 The conditions noted are these: fluorescence 635 nm, higher = more signal.
The nature of experiment [12]: hepatitis C replication reporter changes, two-sided – Huh7 cells, luciferase reporter, HCV replication inhibitor project, primary screen (AID 1109).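 Also: huh7 hepatoma cells harbouring a luciferase neomycin HCV replicon reporter; luciferase luminescence as measure of HCV replicon replication; test concentration not given here.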 The note with it: Huh7 HCV replicon luciferase reporter, 48 h; higher = more signal.
The target in experiment [13] is Left-right determination factor 2 (Homo sapiens) (UniProt O00292). The experiment can be described thus: small molecules binding LEFTY2 protein – biochemical, small-molecule microarray, 635 nm fluorescence scan, primary screen (AID 1110). The note with it: higher = more signal.
Sequence of Left-right determination factor 2 (Homo sapiens) (O00292 whole entry, looked up): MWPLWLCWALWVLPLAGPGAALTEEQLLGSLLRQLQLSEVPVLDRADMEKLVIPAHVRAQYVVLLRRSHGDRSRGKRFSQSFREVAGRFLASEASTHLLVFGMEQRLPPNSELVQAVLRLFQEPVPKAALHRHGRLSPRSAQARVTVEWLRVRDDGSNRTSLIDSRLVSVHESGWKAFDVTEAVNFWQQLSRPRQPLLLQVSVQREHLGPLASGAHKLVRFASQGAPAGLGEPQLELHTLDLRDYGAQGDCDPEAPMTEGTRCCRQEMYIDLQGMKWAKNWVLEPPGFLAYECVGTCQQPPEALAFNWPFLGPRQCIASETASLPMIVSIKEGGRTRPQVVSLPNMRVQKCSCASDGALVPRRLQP
In experiment [14] the target is Calmodulin-1 (Homo sapiens) (UniProt P0DP23). The experiment can be described thus: small molecules binding calmodulin-1 with EGTA – biochemical, small-molecule microarray, Cy5-labelled CALM1, profiling panel (AID 1111).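 Also: labelled calmodulin applied in Tris saline Tween buffer holding calcium plus EGTA and DTT.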 The note with it: Cy5-CALM1 binding fluorescence, higher = more signal.
Experiment [15] has the same target. The experiment can be described thus: small molecules binding Ca-loaded calmodulin-1 – biochemical, small-molecule microarray, Cy5-labelled CALM1, plus calcium, artefact control for SMM control-protein annotation, profiling panel (AID 1112).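 Also: score merges spot fluorescence with signal to noise from triplicate slides.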 The note with it: Cy5-CALM1 binding fluorescence, higher = more signal.
The nature of experiment [16]: probe aWnt5a binding to arrayed compounds – biochemical, biotinylated probe, 635/667 nm fluorescence, primary screen (AID 1113).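 Also: score merges 667 nm fluorescence intensity with signal-to-noise per printed feature.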 The conditions noted are these: small-molecule microarray, higher = more signal.
The nature of experiment [17]: probe aShh binding to arrayed compounds – biochemical, biotinylated probe, 635/667 nm fluorescence, primary screen (AID 1114).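 Also: probe is biotin-labelled aShh protein from a stem cell growth factor screen; measures binding of labelled protein to compounds printed on the slide; score merges feature fluorescence at 667 nm with signal-to-noise.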 The conditions noted are these: small-molecule microarray, higher = more signal.
A short description of experiment [18]: probe aNog binding to arrayed compounds – biochemical, biotinylated probe, 635/667 nm fluorescence, primary screen (AID 1115).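 Also: probe is biotinylated aNog protein used at 0.15 µg/mL for 1 h at 4 C; z-score combines 667 nm fluorescence of each spot with its signal to noise.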 The note with it: small-molecule microarray, higher = more signal.
For experiment [19], the target named is Torsin-1A-interacting protein 1 (Homo sapiens) (UniProt Q5JTV8). The experiment in a line: compound microarray binding of lysate hLAP1 – cell lysate, small-molecule microarray, COS7 lysate, 635/667 nm fluorescence, primary screen (AID 1116). The conditions noted are these: 635 nm fluorescence, higher = more signal.
Sequence of Torsin-1A-interacting protein 1 (Homo sapiens) (Q5JTV8 whole entry, looked up): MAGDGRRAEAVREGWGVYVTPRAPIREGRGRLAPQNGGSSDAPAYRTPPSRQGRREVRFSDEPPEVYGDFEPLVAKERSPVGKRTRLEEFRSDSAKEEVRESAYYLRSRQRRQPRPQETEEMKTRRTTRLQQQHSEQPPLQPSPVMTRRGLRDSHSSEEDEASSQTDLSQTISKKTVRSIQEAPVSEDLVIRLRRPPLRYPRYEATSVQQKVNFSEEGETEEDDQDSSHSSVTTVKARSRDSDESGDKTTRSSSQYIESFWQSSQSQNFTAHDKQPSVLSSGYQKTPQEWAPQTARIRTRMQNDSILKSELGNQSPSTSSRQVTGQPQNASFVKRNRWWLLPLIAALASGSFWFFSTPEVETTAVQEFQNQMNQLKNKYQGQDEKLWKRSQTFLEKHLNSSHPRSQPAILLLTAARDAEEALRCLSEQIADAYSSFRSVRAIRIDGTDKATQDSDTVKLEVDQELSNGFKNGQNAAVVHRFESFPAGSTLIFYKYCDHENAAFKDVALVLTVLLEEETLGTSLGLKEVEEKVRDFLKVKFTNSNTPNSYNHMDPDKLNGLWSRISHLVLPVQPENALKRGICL
The target of experiment [20] is Alpha-bungarotoxin (Bungarus multicinctus) (UniProt P60615). The experiment can be described thus: compounds binding labelled alpha-BTX control protein – biochemical, small-molecule microarray, Alexa647 label, 635/667 nm fluorescence, artefact control for SMM control protein annotation, profiling panel (AID 1117). The conditions noted are these: alpha-BTX-A647 binding fluorescence, higher = more signal.
Sequence of Alpha-bungarotoxin (Bungarus multicinctus) (P60615 whole entry, looked up): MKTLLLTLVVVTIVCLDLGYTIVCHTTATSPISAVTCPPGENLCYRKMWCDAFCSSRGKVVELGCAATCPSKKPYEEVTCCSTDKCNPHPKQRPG

Sequence of Dickkopf-related protein 1 (Homo sapiens) (O94907 whole entry, looked up): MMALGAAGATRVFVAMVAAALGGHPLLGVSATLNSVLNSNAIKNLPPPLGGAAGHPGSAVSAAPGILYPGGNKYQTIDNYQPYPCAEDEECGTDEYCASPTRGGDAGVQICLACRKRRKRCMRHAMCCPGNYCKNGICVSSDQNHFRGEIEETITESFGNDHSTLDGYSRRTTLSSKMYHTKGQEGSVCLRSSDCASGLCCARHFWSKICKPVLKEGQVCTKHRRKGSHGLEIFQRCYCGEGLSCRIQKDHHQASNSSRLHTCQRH
Sequence of Fibroblast growth factor 10 (Homo sapiens) (O15520 whole entry, looked up): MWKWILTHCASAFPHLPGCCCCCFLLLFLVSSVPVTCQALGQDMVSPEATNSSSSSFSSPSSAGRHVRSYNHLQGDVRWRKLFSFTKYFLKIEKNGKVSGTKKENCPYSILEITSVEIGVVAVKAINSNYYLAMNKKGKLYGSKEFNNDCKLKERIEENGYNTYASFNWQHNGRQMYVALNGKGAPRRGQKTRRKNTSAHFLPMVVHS

As for `O=C1NC(=O)C2C1C=CC(C(O)c1cccs1)N2Nc1ccccn1` (stereo not given), the composite z-score in experiment [1] amounted to 0.809; in experiment [2] it was 0.53; in experiment [3] it was 0.601; in experiment [5], 0.797; in [6] it was 0.182; in experiment [7] it was 0.727. The composite z-score turned out to be 0.292 in [8]; 0.283 in experiment [9]; 0.538 in experiment [10]; 0.348 in experiment [11]; 0.451 in [13]; 0.0761 in experiment [14]. For the same compound, the composite z-score in experiment [15] is -0.576; in experiment [16] it was -0.096; in [17] it was -0.214; in experiment [18], 0.0516; in [19], 1.32; in experiment [20] it was 1.19. Moreover, the z-score in [4] is 0.566 (inactive); in experiment [12] it was 0.755.

As for `NC(=O)[C@]1(Cc2ccccc2)N=C(c2ccc(OCCCO)cc2)O[C@@H]1c1ccccc1`, the composite z-score in experiment [1] is 0.647; in [2], 1.2; in [3] it was 0.751; in experiment [5] it was 0.61; in [6], 0.0914; in experiment [7] it was -0.722. Also, the composite z-score in [8] is -0.144; in [9], -0.109; in experiment [10] it was 0.558; in experiment [11] it was 1.33; in experiment [13], -1.02; in experiment [14] it was 1.35. Moreover, the composite z-score in [15] was 0.744; in experiment [16], -0.0398; in experiment [17], 0.409; in [18], 1.42; in experiment [19] it was 1.51; in [20], 1.23. The z-score is -0.072 (inactive) in experiment [4] and -0.772 in [12].

On to `COc1ccc(C#Cc2ccc3c(c2)[C@]2(C(=O)N3)[C@H](C(=O)N3CCN(c4ncccn4)CC3)[C@H]3C(=O)O[C@H](c4ccccc4)[C@H](c4ccccc4)N3[C@@H]2c2ccc(O)cc2)cc1`, for which the composite z-score in experiment [1] was 0.707; in experiment [2], -0.015; in [3] it was 0.612; in [5], 0.557; in experiment [6] it was 0.967; in experiment [7], 0.366. For the same compound, the composite z-score in experiment [8] stood at 0.743; in [9], 0.353; in [10] it was 0.536; in experiment [11], 1.4; in experiment [13], 0.169; in experiment [14], 1.23. Also, the composite z-score in experiment [15] is 0.0193; in experiment [16], 0.115; in [17] it was 0.315; in experiment [18] it was -0.406; in experiment [19] it was 0.399; in experiment [20], 0.531. The z-score in [4] is -0.73 (inactive); in [12], -1.73.

As to `Cc1ccc(N2C(=O)c3ccccc3[C@@H](C(=O)NC(C)C)[C@@H]2c2ccc(CO)cc2)nc1`, the composite z-score in [1] was 1.87; in [2] it was 0.167; in experiment [3], 0.61; in [5] it was 0.121; in experiment [6], -0.0399; in [7] it was -0.416. For the same compound, the composite z-score in experiment [8] was -0.64; in experiment [9] it was -0.32; in experiment [10], 0.726; in [11] it was -0.191; in [13], 0.0413; in experiment [14], -0.973. In addition, the composite z-score in [15] was -0.754; in [16], 0.0101; in experiment [17], -0.291; in experiment [18] it was -0.493; in experiment [19], 2.09; in experiment [20] it was -0.719. The z-score in experiment [4] was 0.245 (inactive); in experiment [12], -0.301.

As for `CCN(CC)c1ccc(N2CC=CC34O[C@@H]5C=CCCOC(=O)C5[C@H]3C(=O)N(CCCO)[C@@H]4C2=O)cc1` (stereo not given in full), the composite z-score in experiment [1] is -1.99; in [2], -0.404; in [3] it was -0.373; in experiment [5] it was -0.344; in experiment [6] it was -0.0608; in [7], -0.365. Further, the composite z-score in [8] was -0.0243; in experiment [9], -0.174; in experiment [10], 1.5; in experiment [11], -0.591; in [13], 0.0606; in experiment [14], -0.409. The composite z-score was -0.977 in experiment [15]; -0.176 in [16]; -0.294 in [17]; -0.288 in experiment [18]; -0.273 in [19]; -1.17 in [20]. For the same compound, the z-score is -0.542 (inactive) in [4] and 0.0997 in experiment [12].
